We go through seven compounds from PubChem BioAssay (NCATS).

The structures appear in SMILES notation. Values joined by “and” are separate entries in the source; they are usually repeats but may differ in a detail not shown here. Identical values can stand only once. Results filed as inconclusive are left out. Active and inactive are the calls of the source. Unless noted, calls follow the shape of the dose curve; as a rule, active = well fitted curve in the direction sought with a large enough effect; inconclusive = small, poorly fitted or top-dose-only effect, or another doubt; inactive = no such curve, though single readings can be large; an effect the other way counts as inactive or inconclusive. Bounds are passed on as bounds.

The nature of assay [1]: Cell Viability - Hek293 (AID 427;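 active = compounds whose dose-response curve shows a full or clear partial loss of cell viability, called from curve shape rather than a numeric limit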;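 also: potency is read from the fitted curve at half-maximal effect; cells exposed to compound for 40 hours at 37 °C before reading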). Particulars: qHTS. A digest of the protocol: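 qHTS, human embryonic kidney (adenovirus-transformed) cells; 40 hr cpd, 37 °C; CellTiter-Glo ATP luminescence. Norm: DMSO = 0, 100 uM tamoxifen = 100% inhibition. Hill-fit AC50.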
On the technique in general: In qHTS, concentration-response curves come from the screen itself.

The nature of assay [2]: Cell Viability - N2a (AID 540).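 Also: cells exposed to compound for 40 h at 37 °C; plate controls were DMSO alone for no effect and tamoxifen control for full effect; nearly all actives have a fitted effect of over 45% in size.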 Particulars: N2a mouse neuroblastoma cell viability; activity change, negative = cytotoxicity: at 92.2 µM (top of the series). A digest of the protocol: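 Luminescent ATP signal (CellTiter-Glo, 20 min at room temperature) served as the viability read-out after N2a cells were treated with compounds for 40 hours at 37 °C. Concentration-response data were fitted to the Hill equation for AC50.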

A short description of assay [3]: Cell Viability - H-4-II-E (AID 543). Also: % is scaled to controls: 0 for no effect and ±100 for the full control effect; nearly all actives have a fitted effect of over 35% in size. Particulars: H-4-II-E rat hepatoma viability; series mostly up to 92.2 µM. In outline: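 Luminescent ATP signal (CellTiter-Glo) served as the viability read-out, with cytotoxicity seen as a concentration-dependent ATP drop. Cells were treated for 40 hours in complete medium. AC50 values derive from Hill-equation modelling.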
The nature of assay [4]: Cellular Toxicity (caspase-3) SHSY5Y (AID 657). Conditions: SH-SY5Y caspase-3 activation, DMSO zero, 10 µM staurosporine = 100%; series mostly up to 91.7 µM. In outline:
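SH-SY5Y human neuroblastoma cells, 1500/well, exposed to compound for 16 hours at 37 °C in complete medium. Caspase-3/7 activity read by Caspase-Glo luminescence after 1 hr at room temperature, normalized to DMSO and 10 uM staurosporine; AC50 from Hill fit.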

Assay [5] is described as follows: Cellular Toxicity (caspase-3) Mesangial (AID 660).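 Also: cells exposed to compound for 16 h before the caspase read.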 Particulars: mesangial cells, normalized: DMSO 0%, 100 µM tamoxifen 100%; series mostly up to 91.7 µM. In outline:
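Mesangial cells, 1000/well, 5 h settle at 37 °C; compound 16 h, 37 °C; Caspase-Glo 3/7 reagent 20 min RT; luminescence. Norm.: DMSO = 0%, tamoxifen 100 uM = 100%. AC50, Hill fit.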

Assay [6] can be described thus: Cellular Toxicity (caspase-3) SK-N-SH (AID 661).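 Also: 0% = DMSO basal and 100% = 10 µM staurosporine.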 Particulars: SK-N-SH caspase-3 activation, qHTS; series mostly up to 91.7 µM. A digest of the protocol:
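Human neuroblastoma SK-N-SH, 1500 cells/well, 5 hr pre-incubation, then compound 16 hr, 37 °C. Caspase-Glo 3/7 reagent, 1 hr RT, luminescence. Norm. to DMSO/10 uM staurosporine; Hill-fit AC50.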

Assay [7] can be described thus: Cellular Toxicity (caspase-3) Renal Proximal Tubule (AID 667).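 Also: cells exposed to compound for 16 hours at 37 °C before detection; 0% = DMSO basal and 100% = 10 µM staurosporine.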 Conditions: renal proximal tubule cells; series mostly up to 91.7 µM. In outline: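 Freshly isolated primary rat kidney proximal tubule cells, 1000/well, treated 16 hr at 37 °C, then Caspase-Glo 3/7 luminescence after 1 hr. Normalized to DMSO and 10 uM staurosporine; AC50 from Hill fit.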
A short description of assay [8]: Cell Viability - LYMP1-003 - Assay at 24 hr (AID 963).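 Also: plate controls were DMSO only for no effect and tetraoctylammonium bromide positive control for full effect.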 Conditions: LYMP1-003 lymphoblastoid cell viability; series mostly up to 92.2 µM. A digest of the protocol: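 Cells seeded at 2500/well, 5 hr at 37 C; compounds added; 24 hr at 37 C; CellTiter-Glo added, 30 min room temperature; luminescence read. Decrease in ATP taken as cytotoxicity, AC50 from Hill modelling.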

A short description of assay [9]: Cell Viability - LYMP2-003 (AID 965).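 Also: cells exposed to compounds for 24 h before reading; 0% = DMSO only and full effect = 92 µM tetraoctylammonium bromide; nearly all actives have a fitted effect of over 50% in size.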 Particulars: LYMP2-003 lymphoblastoid cell viability; series mostly up to 92.2 µM. In outline: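 Human lymphoblastoid LYMP2-003 cells, 2500/well, exposed to compounds for 24 h at 37 C in complete medium. Viability read as intracellular ATP by CellTiter-Glo luminescence; AC50 from Hill-equation fits of qHTS concentration-response data.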

The nature of assay [10]: Cell Viability - LYMP2-005 (AID 967).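 Also: plate controls were DMSO only for no effect and 92 µM tetraoctylammonium bromide control for full effect.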 Particulars: LYMP2-005 lymphoblastoid cell viability; series mostly up to 92.2 µM. A digest of the protocol:
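Human lymphoblastoid LYMP2-005 cells, 2,500 per well in complete medium, rested 5 h at 37C then compound-treated 24 h at 37C. Intracellular ATP read by CellTiter-Glo luminescence after 30 min at room temperature; AC50 from Hill-equation fits of concentration-response data.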

The nature of assay [11]: Cell Viability - LYMP2-009 (AID 968).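 Also: 0% = DMSO alone and the full-kill end = tetraoctylammonium bromide at 92 µM; nearly all actives have a fitted effect of over 55% in size.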 Particulars: LYMP2-009 lymphoblastoid cell viability; series mostly up to 92.2 µM.
Assay [12] is described as follows: Cell Viability - LYMP2-013 (AID 970).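 Also: 0% = DMSO only and full inhibition = tetraoctylammonium bromide control; nearly all actives have a fitted effect of over 55% in size.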 Conditions: LYMP2-013 lymphoblastoid cells viability; series mostly up to 92.2 µM. In outline:
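qHTS; 2500 lymphoblastoid cells/well; 5 hr 37 C settle; cpd 24 hr 37 C; CellTiter-Glo, 30 min RT; luminescence. AC50 = Hill fit.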

The nature of assay [13]: Cell Viability - LYMP2-017 (AID 972). Also: % is scaled to controls: 0 for no effect and ±100 for the full control effect; nearly all actives have a fitted effect of over 55% in size. Conditions: LYMP2-017 lymphoblastoid cell viability; series mostly up to 92.2 µM. A digest of the protocol:
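2500 cells/well, 5 h 37 C; cpd 24 h 37 C in complete medium; CellTiter-Glo, 30 min RT; luminescence (ATP). AC50 via Hill fit, qHTS.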

Assay [14] is described as follows: Cell Viability - LYMP2-023 (AID 975).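 Also: cellular ATP measured by luciferase luminescence as viability proxy; plate controls were DMSO only for no effect and 92 µM tetraoctylammonium bromide control for full effect; nearly all actives have a fitted effect of over 55% in size.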 Conditions: LYMP2-023 lymphoblastoid cell viability; series mostly up to 92.2 µM. A digest of the protocol: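 2500 cells/well, 5 hr 37 C; cpd 24 hr 37 C; CellTiter-Glo, 30 min RT; luminescence. qHTS conc-response, Hill fit -> AC50. Pos ctrl tetraoctylammonium bromide.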
Assay [15] in a line: Cell Viability - LYMP2-016 (AID 984). Particulars: LYMP2-016 lymphoblastoid cell viability, qHTS; series mostly up to 92.2 µM. In outline: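 Human lymphoblastoid LYMP2-016 cells, 2500 per well, treated with compounds for 24 h at 37 C. Viability read as intracellular ATP by CellTiter-Glo luminescence after 30 min at room temperature; AC50 from Hill fits of concentration-response.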

The target in assay [16] is Vitamin D3 receptor (Homo sapiens) (UniProt P11473). Description: qHTS assay for small molecule antagonists of vitamin D receptor signaling (AID 588541; calls by dose curve;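 also: receptor activated by calcitriol during compound treatment; % is scaled to controls: 0 for no effect and ±100 for the full control effect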). Conditions: HEK293T VDR-UAS-bla, beta-lactamase ratio, antagonist mode; series mostly up to 76.7 µM. In outline:
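Antagonist-mode beta-lactamase reporter assay: HEK293T VDR-UAS-bla cells were exposed to titrated compound alongside 1-alpha,25-dihydroxyvitamin D3 at 3 nM final for 16 h. Values were normalized to the 50 nM agonist control and DMSO basal, with IC50 and efficacy from Hill equation fits.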

Assay [17] in a line: qHTS assay for small molecule agonists of retinoid X receptor alpha signaling (AID 588544). Particulars: HEK293T RXRa-UAS-bla, beta-lactamase reporter, 18 h; 530 nm emission.
Assay [18] can be described thus: qHTS assay for small molecule agonists of the antioxidant response element (ARE) signaling pathway measured by Nrf2-dependant transcriptional activity - cell viability counter screen (AID 720653; active = well fitted curve in the direction sought with a large enough effect in the repeat runs; an effect the other way counts as inactive or inconclusive; also: % is scaled to controls: 0 for no effect and ±100 for the full control effect). Particulars: ARE-bla HepG2 viability, CellTiter-Glo ATP luminescence, 16 h; stronger effect = lower value. In outline:
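Cytotoxicity counter screen: intracellular ATP quantified by CellTiter-Glo luminescence in the same ARE-bla HepG2 plates, after 16 h compound exposure and a 2 h beta-lactamase substrate step.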

The nature of assay [19]: qHTS assay for cell viability of HEK293 cells (AID 743288). Also: % is scaled to controls: 0 for no effect and ±100 for the full control effect; nearly all actives have a fitted effect of over 50% in size. Conditions: ATP luminescence (CellTiter-Glo), 18 h, stronger effect = lower value. A digest of the protocol: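 Parental HEK293 cells, 2,000 per well, preincubated at least 5 h at 37 C, then exposed to compounds in DMSO for 18 h at 37 C. Viability by CellTiter-Glo ATP luminescence after 30 min at room temperature.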
A short description of assay [20]: qHTS assay for small molecule activators of the p53 signaling pathway (AID 651743; active = well fitted activation curve with a large enough effect in the signal ratio, not every such curve was filed as active; the % refers to the signal ratio; also: % of control where 0% means no effect). Particulars: HCT-116 p53RE-bla, beta-lactamase FRET ratio, 16 h; activation: stronger effect = higher value. A digest of the protocol:
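Read-out is fluorescence intensity from the LiveBLAzer B/G FRET substrate, added for 2 hours at room temperature after HCT-116 p53RE-bla cells had been incubated with compounds for 16 hours at 37 C.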

Vitamin D3 receptor (Homo sapiens), sequence (P11473 whole entry, looked up): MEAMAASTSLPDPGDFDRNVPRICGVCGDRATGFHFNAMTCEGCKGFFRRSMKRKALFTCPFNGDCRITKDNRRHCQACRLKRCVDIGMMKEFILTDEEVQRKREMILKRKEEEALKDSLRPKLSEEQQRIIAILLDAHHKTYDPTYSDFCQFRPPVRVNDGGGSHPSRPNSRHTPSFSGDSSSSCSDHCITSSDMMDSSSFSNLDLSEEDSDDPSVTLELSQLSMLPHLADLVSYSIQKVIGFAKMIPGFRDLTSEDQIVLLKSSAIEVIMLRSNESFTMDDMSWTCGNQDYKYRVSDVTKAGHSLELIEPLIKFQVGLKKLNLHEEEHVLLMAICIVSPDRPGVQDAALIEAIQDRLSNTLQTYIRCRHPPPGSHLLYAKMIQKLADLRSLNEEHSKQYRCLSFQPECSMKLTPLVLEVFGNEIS

For the compound `Clc1cccc(Cl)c1Cl`, the Potency in assay [1] was > 92 µM (inactive). Besides, the Potency result in assay [2], in assay [3], in assay [6], in assay [9], in assay [10] and in assay [11] was “inactive” in each case. The Potency entry in [12], in [13], in assay [14] and in [15] was “inactive” throughout. Moreover, the result in [4], in assay [5], in assay [7], in assay [8] and in assay [16] was inactive. For the same compound, the max response in [17] is 4.23% and 3.5%; in assay [18], -3.73% (inactive) and 1.34% (inactive); in assay [19] it was -5.25% (inactive) and -0.775% (inactive).

With `CC(C)(Cl)[N+](=O)[O-]`, the Potency in assay [1] was > 92 µM (inactive). The Potency entry in assay [2], in [3], in [6], in [9], in assay [10] and in [11] was “inactive” each time. Besides, the Potency result in assay [13], in [14] and in [15] was “inactive” in each case. Further, the compound was classed as inactive in assay [4], in assay [5], in assay [7], in assay [8] and in assay [16]. Moreover, the max response in assay [17] was -3.38%; in assay [18], -1.78% (inactive). Also, the activation in [20] is 3.96% (inactive).

Regarding `CC(C)(C)c1ccccc1O`, in [1], the Potency is > 92 µM (inactive). In addition, the Potency entry in [2], in assay [3], in [6], in [9], in [10] and in assay [11] was “inactive” throughout. In addition, the Potency entry in assay [12], in assay [14] and in assay [15] was “inactive” throughout. Further, the outcome in assay [4], in [5], in assay [7], in [8] and in assay [16] was inactive. Further, the max response in [17] is -1.25% and -13.7%; in assay [18], -8.15% (inactive) and -10.7% (inactive); in [19], -7.55% (inactive) and -11.9% (inactive).

With `CSSC`, the Potency in assay [1] was > 92 µM (inactive). Also, the Potency entry in [2], in assay [3], in [6], in assay [9], in [10] and in assay [11] was “inactive” in each case. In addition, the Potency result in assay [12], in assay [13], in assay [14] and in assay [15] was “inactive” in each case. In addition, the call in assay [5], in assay [8] and in assay [16] was inactive. The max response is 1.16% in assay [17], 1.42% (inactive) in assay [18] and -1.5% (inactive) in [19]. In [20], the activation is -1.71% (inactive).

As to `O=C(O)c1cc(Cl)ccc1Cl`, the Potency in assay [1] was > 92 µM (inactive). In addition, the Potency result in assay [2], in assay [3], in [6], in assay [9], in assay [10] and in [11] was “inactive” each time. Further, the Potency entry in assay [12], in assay [13], in assay [14] and in assay [15] was “inactive” throughout. For the same compound, the compound was classed as inactive in assay [4], in [5], in assay [7], in assay [8] and in assay [16]. The max response is -6.74% in [17], -0.443% (inactive) in assay [18] and -1.88% (inactive) in [19]. The activation in assay [20] is -4.12% (inactive).

`O=[N+]([O-])c1ccc(Cl)cc1`: in assay [1], the Potency was > 92 µM (inactive). The Potency entry in [2], in [3], in assay [6], in assay [9], in assay [10] and in assay [11] was “inactive” throughout. Further, the Potency result in assay [12], in assay [13] and in assay [14] was “inactive” each time. Also, the result in assay [4], in assay [5], in assay [7], in [8] and in assay [16] was inactive. Moreover, the max response in [17] is -17.3% and -9.79%; in assay [18], -7.74% (inactive) and 0.776% (inactive). The activation in [20] was 0.333% (inactive) and 2.39% (inactive).

Consider `ClC=CCl`, for which, in assay [1], the Potency is > 92 µM (inactive). In addition, the Potency result in [2], in assay [3], in [9], in assay [11] and in assay [15] was “inactive” throughout. The call in [5], in assay [7] and in [16] was inactive. Further, the max response in assay [17] is -1.25%; in assay [18] it was -14.4% (inactive); in assay [19], -11.1% (inactive). The activation in [20] is -3.46% (inactive).
